These results are taken from publication PMC5540273 (PLoS ONE, 2017).
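Further: KINOMEscan kinase panel screen.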

The subject of this assay is CSNK2A2. The settings on record: concentration: 1 μM, replicates: in singlicate; n = 1.
On to `CN(C)S(=O)(=O)c1cc(-c2ccc3nccc(-c4cccc(S(N)(=O)=O)c4)c3c2)cnc1N` [GSK1669921], for which the “%Inh” value came to 4%. In the case of `CCS(=O)(=O)c1ccc(OC)c(Nc2nccc(-c3c(-c4cccc(NC(=O)c5c(F)cccc5F)c4)nn4ncccc34)n2)c1` [GSK326180], the “%Inh” value is given as 0%. Then `COc1cc(Nc2nccc(N3CCC(NC(=O)c4cc5ccccc5s4)C3)n2)cc(OC)c1OC` (centres unmarked) [GSK1379760], with 0%; and `Cc1ccc(F)c(C(=O)Nc2cccc(-c3nn4ccccc4c3-c3ccnc(Nc4cccc(F)c4)n3)c2)c1F` [GSK361061], with 10%; and `Clc1ccc(-c2nn3ncccc3c2-c2ccnc(Nc3ccc4c(c3)OCCO4)n2)cc1` [GW829116], with 8%.

Turning to `CCCCc1nn2ncccc2c1-c1ccnc(Nc2ccc(N3CCN(C)CC3)cc2)n1` [GW684941], the “%Inh” value was 7%. Take `CCn1c(-c2nonc2N)nc2c(C#CC(C)(C)O)ncc(OCCCCN)c21.O=C(O)C(F)(F)F.O=C(O)C(F)(F)F` [GSK507274]: the “%Inh” value was determined as 0%. `O=C(NC1CCN(c2ccnc(Nc3ccc(F)cc3)n2)C1)c1cc2ccccc2s1` (centres unmarked) [GSK1379716]: the “%Inh” value came to 12%. Then `COc1cc2c(cc1OCCN1CCNCC1)ncc1c3ccc(C#N)cc3[nH]c21`, with 92.4%; and `COc1cc(Nc2nccc(N3CCC(NC(=O)Nc4cccc(C(C)=O)c4)C3)n2)cc(OC)c1OC` (centres unmarked) [GSK1379753], with 16%; and `O=C(Nc1cccc(-c2nn3ccccc3c2-c2ccnc(Nc3cccc(C(F)(F)F)c3)n2)c1)c1c(F)cccc1F` [GSK292658], with 2%.
